Consider 17 molecules from PubChem BioAssay (Tox21).

Molecules are shown by their SMILES. Where “and” joins values, the source holds several entries; their conditions need not be identical. Identical values can stand only once. Results filed as inconclusive are left out. More than one record can exist for a structure, and the calls need not agree. Calls of active or inactive are those of the source. Unless noted, calls come from the whole dose curve; as a rule, active = well fitted curve in the direction sought with a large enough effect in the repeat runs; inconclusive = weak or mixed curves; inactive = no such curve, though single readings can be large; an effect the other way counts as inactive or inconclusive.

Assay [1] can be described thus: qHTS assay for small molecules that induce genotoxicity in human embryonic kidney cells expressing luciferase-tagged ATAD5 (AID 651632). Note: nearly all actives have a fitted effect of over 15% in size. Note: potency is the fitted concentration of half-maximal effect. The method, boiled down:
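Reporter cells (HEK293T) express luciferase-tagged ATAD5, a protein that accumulates after DNA damage. Treat 16 hr at 37C/5% CO2, add Amplite, wait 30 min at RT, and read luminescence.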
(Quantitative high-throughput screening tests each substance at several concentrations.)

Assay [2] is described as follows: qHTS assay for small molecule agonists of the p53 signaling pathway - cell viability (AID 651633; calls by dose curve; note: nearly all actives have a fitted effect of over 30% in size; note: potency is the fitted concentration of half-maximal effect). The method, boiled down: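 p53RE-bla cells, seeded at 4,000 per well and rested 5 h at 37 C/5% CO2, received compounds in DMSO for 16 h at 37 C. CellTiter-Glo was then added, and luminescence was read after 30 min at room temperature to gauge cytotoxicity.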
The nature of assay [3]: qHTS assay for small molecules that induce genotoxicity in human embryonic kidney cells expressing luciferase-tagged ATAD5 - cell viability (AID 651634; calls by dose curve; note: nearly all actives have a fitted effect of over 25% in size; note: potency is the fitted concentration of half-maximal effect). An outline of the steps:
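Seeding of 2,000 HEK293T ATAD5-luciferase cells per well preceded pin-tool compound transfer. Plates sat 15.5 hr at 37C under 5% CO2, then fluorescence was read after 30 min with CellTiter-Fluor.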

Assay [4] is described as follows: qHTS assay for small molecule disruptors of the mitochondrial membrane potential - cell viability (AID 720634; calls by dose curve; note: nearly all actives have a fitted effect of over 20% in size; note: potency is the fitted concentration of half-maximal effect). The method, boiled down: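 Measuring cytotoxicity alongside mitochondrial potential, the screen quantified ATP by luminescence in HepG2 cells after 1 hr compound incubation and a 30 min room-temperature CellTiter-Glo step.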
Assay [5] can be described thus: qHTS assay to test for compound auto fluorescence at 590 nm (red) in HepG2 cells (AID 720674). The method, boiled down:
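Intrinsic compound fluorescence in the red window (Ex/Em 540/590 nm) is measured in attached HepG2 cells exposed for 1 hr, DMSO vehicle as baseline, benchmarked to Rose Bengal sodium.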

Assay [6] can be described thus: qHTS assay to test for compound auto fluorescence at 535 nm (green) in HepG2 cells (AID 720675).
Assay [7] can be described thus: qHTS assay to test for compound auto fluorescence at 460 nm (blue) in HEK293 cells (AID 720678). An outline of the steps:
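Measured: blue fluorescence (Ex 405/Em 460 nm) of compound-treated HEK293 cells, incubated overnight at 37C with 5% CO2 and scaled to triamterene equivalents.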

The nature of assay [8]: qHTS assay to test for compound auto fluorescence at 590 nm (red) in HEK293 cells (AID 720679). The method, boiled down:
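Using HEK293 cells at 2,000 per well, the screen added 23 nL of each compound after cell attachment and incubated overnight (37C, 5% CO2). The plate reader then captured red-label fluorescence, Ex/Em 540/590nm.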

Assay [9] in a line: qHTS assay for small molecule disruptors of the mitochondrial membrane potential (AID 720635). Note: potency is the fitted concentration of half-maximal effect. An outline of the steps:
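HepG2 cells (2,000/well) attached overnight at 37C, then took compound for 1 hr at 37C, 5% CO2. Mito-MPS dye was added for 30 min; fluorescence was read at 490/535 nm (monomers) and 540/590 nm (aggregates).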

With `C[N+](C)(C)CC(=O)O`, the Potency result in assay [1], in assay [2], in assay [3], in [4] and in [7] was “inactive” each time. The result in [5], in assay [6] and in assay [8] was inactive.

For `Cc1cc(Cl)ccc1N=CN(C)C`, the Potency entry in assay [1], in [2], in assay [3], in [4], in [9] and in [7] was “inactive” each time. For the same molecule, the molecule was classed as inactive in assay [5] and in [8].

Take `Clc1ccccc1-c1nnc(-c2ccccc2Cl)nn1`: the Potency in assay [1] was 30.4 µM (active). In addition, the Potency result in [3] and in [7] was “inactive” each time. The outcome in [5], in assay [6] and in assay [8] was inactive.

Turning to `CCOP(=S)(OCC)SCn1c(=O)oc2cc(Cl)ccc21`, the Potency entry in assay [2], in assay [3] and in assay [7] was “inactive” each time. The Potency in [4] is 54.5 µM (active); in [9], 29.3 µM (active) and 27.3 µM (active). For the same molecule, the outcome in [5], in [6] and in assay [8] was inactive.

With `CC1CC(=O)O1` (configuration not stated), the Potency entry in assay [2], in assay [3], in assay [4], in assay [9] and in assay [7] was “inactive” in each case. Besides, the molecule was called inactive in assay [5] and in [8].

As to `CCCCCCCC[N+](C)(CCCCCCCC)CCCCCCCC`, the Potency entry in assay [1] and in assay [7] was “inactive” in each case. Also, the Potency in assay [2] was 10.8 µM (active) and 24.4 µM (active) and 24.3 µM (active); in assay [3], 21.6 µM (active) and 19.3 µM (active); in assay [4], 27.3 µM (active) and 54.5 µM (active); in assay [9] it was 1.72 µM (active) and 770 nM (active) and 2.43 µM (active). The molecule was called inactive in [5], in assay [6] and in assay [8].

Consider `CC(C)=CC1C(C(=O)OCc2cccc(Oc3ccccc3)c2)C1(C)C` (configuration not stated), for which the Potency result in assay [2], in assay [3], in [4], in assay [9] and in assay [7] was “inactive” throughout. The call in assay [5], in assay [6] and in assay [8] was inactive.

As for `Nc1ncn[nH]1`, the Potency entry in assay [1], in assay [2], in assay [3], in assay [4], in assay [9] and in [7] was “inactive” in each case. In addition, the outcome in assay [5], in [6] and in [8] was inactive.

Consider `CCCCCCCCCC(CC)c1ccc(S(=O)(=O)O)cc1` (configuration not stated), for which the Potency result in assay [4] was “inactive and 68.6 µM (active)”; in assay [9], 61.1 µM (active). In addition, the result in assay [5], in assay [6] and in assay [8] was inactive. Besides, in [7], the Potency entry is “inactive”.

Consider `CC(C)COC(=O)c1ccccc1C(=O)OCC(C)C`, for which the Potency result in assay [1], in assay [2], in [3], in assay [4] and in assay [7] was “inactive” throughout. The Potency in assay [9] was 68.6 µM (active). Besides, the molecule was called inactive in assay [5] and in assay [8].

`N#Cc1cccnc1`: the Potency entry in [2], in assay [3], in assay [4], in assay [9] and in assay [7] was “inactive” in each case. Besides, the molecule was classed as inactive in assay [5] and in assay [8].

In the case of `CC(C)=CC1C(C(=O)OCN2C(=O)C3=C(CCCC3)C2=O)C1(C)C` (configuration not stated), the Potency entry in assay [1], in [2], in assay [3] and in assay [7] was “inactive” each time. The Potency in assay [9] is 29.8 µM (active) and 54.5 µM (active). Further, the molecule was called inactive in assay [5], in assay [6] and in [8].

As for `O=C1C(Cl)=C(Cl)C(=O)c2ccccc21`, the Potency result in assay [1] and in assay [3] was “inactive” throughout. Also, the Potency is 6.88 µM (active) and 21.7 µM (active) in assay [2]; 13.7 µM (active) and 15.4 µM (active) in assay [4]; 3.87 µM (active) and 4.86 µM (active) in assay [9]. The molecule was called inactive in assay [5], in [6] and in assay [8].

As to `[Cl-].[Cl-].[Cl-].[Fe+3]`, the Potency result in assay [3] and in assay [7] was “inactive” throughout. The outcome in [5], in assay [6] and in assay [8] was inactive.

For the molecule `C=CC(Cl)CCl` (configuration not stated), the Potency entry in assay [1], in assay [2], in [3] and in assay [7] was “inactive” throughout. Moreover, the molecule was called inactive in assay [5], in assay [6] and in [8].

On to `Cc1cccc(N=Nc2ccc(N(C)C)cc2)c1`, for which the Potency entry in [2] and in [7] was “inactive” throughout. The Potency in assay [3] is 35 µM (active) and 27.3 µM (active); in assay [4] it was 19.7 µM (active) and 21.7 µM (active); in assay [9] it was 24.8 µM (active) and 27.3 µM (active). Besides, the call in [5], in [6] and in assay [8] was inactive.

For the molecule `CC(C)(c1ccccc1)c1ccc(O)c(C(C)(C)c2ccccc2)c1`, the Potency result in assay [1] and in assay [7] was “inactive” throughout. In addition, the Potency is 13.6 µM (active) and 30.6 µM (active) in [2]; 60.6 µM (active) in assay [3]; 1.52 µM (active) and 2.43 µM (active) in assay [9]. The molecule was classed as inactive in assay [5] and in assay [8].
